The text below walks through data of PubChem BioAssay (NCI).

This is part of a sample that, as a whole, favours compounds with a hit. Of some 79,000 tested, about 15% had one in any assay. A number with no mark means an inactive call. Active and inactive are the calls of the source. No stated cut-off is given here; in the data, active means growth inhibition above about 70%; inactive means the rest.

Assay [1] is described as follows: NCI Yeast Anticancer Drug Screen. Data for the rad50 strain (AID 155).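 Further: 0% = growth of vehicle-only cultures of the same strain.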 The conditions noted are these: S. cerevisiae rad50 strain growth inhibition, stronger effect = higher value. Put shortly: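 Yeast carrying a defined DNA repair defect were exposed to test compounds, and growth was compared with vehicle-treated controls to give percent inhibition.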
Assay [2] in a line: NCI Yeast Anticancer Drug Screen. Data for the mec2-1 strain (AID 157). The conditions noted are these: S. cerevisiae mec2-1 strain, stronger effect = higher value. Put shortly:
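Readout is yeast growth inhibition, normalised to vehicle-treated controls, in the mec2-1 strain exposed to compound.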

Assay [3] can be described thus: NCI Yeast Anticancer Drug Screen. Data for the sgs1 mgt1 strain (AID 161).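 Further: 0% = growth of cultures given vehicle only.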 The settings on record: S. cerevisiae sgs1 mgt1 strain, stronger effect = higher value. Put shortly:
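Compounds are added to genetically altered yeast, and growth is compared with cultures given vehicle alone to give percent inhibition.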

Assay [4] is described as follows: NCI Yeast Anticancer Drug Screen. Data for the cln2 rad14 strain (AID 165).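 Further: 0% = growth equal to vehicle treated cultures.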 The settings on record: S. cerevisiae cln2 rad14 strain, stronger effect = higher value. Put shortly: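 Relative to vehicle controls, growth inhibition of compound-treated cln2 rad14 yeast was recorded.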
Assay [5] is described as follows: NCI Yeast Anticancer Drug Screen. Data for the bub3 strain (AID 167). The settings on record: S. cerevisiae bub3 mutant strain, stronger effect = higher value. Put shortly: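 Compounds were applied to a genetically altered yeast strain carrying a cell-cycle control defect. Growth inhibition was scored against vehicle-treated controls.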
A short description of assay [6]: NCI Yeast Anticancer Drug Screen. Data for the mlh1 rad18 strain (AID 175). The settings on record: S. cerevisiae mlh1 rad18 strain growth inhibition, stronger effect = higher value. Put shortly:
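Test agents were incubated with a yeast strain of defined genotype (DNA damage repair defect). Inhibition of growth was derived by comparison with vehicle-exposed cultures.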

Setting [7] is: at 5.0 µM (retest, dose inferred, filed as 0.5).
The mark [8] stands for this setting: at 50.0 µM (retest, dose inferred, filed as 5.0).

Regarding `Clc1ccc(C2=Nc3ccccc3SC(c3ccc(Cl)c(Cl)c3)C2)c(Cl)c1` (stereo not given), the growth inhibition is 16% in assay [1] (setting [7]); 16% in assay [1] (setting [8]); 64.2% in assay [1] (at 50.0 µM); 12% in assay [2] (setting [7]); 12% in assay [2] (setting [8]); 49.3% in assay [2] (at 50.0 µM). The growth inhibition in assay [3] (setting [7]) is 1%; in assay [3] (setting [8]), 1%; in assay [3] (at 50.0 µM) it was 63.3%; in assay [4] (setting [7]), 10%; in assay [4] (setting [8]), 10%; in assay [4] (at 50.0 µM) it was 40.8%. The growth inhibition in assay [5] (setting [7]) is 9%; in assay [5] (setting [8]) it was 9%; in assay [5] (at 50.0 µM), 70.4% (active); in assay [6] (setting [7]), 13%; in assay [6] (setting [8]), 13%; in assay [6] (at 50.0 µM), 63.7%.
As to `CCCCCCCN=C(N)c1ccc(C(=O)OC2CCCCC2)cc1`, the growth inhibition in assay [1] (setting [7]) is -1%; in assay [1] (setting [8]), 84% (active); in assay [1] (at 50.0 µM) it was 96.8% (active); in assay [2] (setting [7]) it was 17%; in assay [2] (setting [8]) it was 89% (active); in assay [2] (at 50.0 µM), 98% (active). Moreover, the growth inhibition in assay [3] (setting [7]) is 34%; in assay [3] (setting [8]), 98% (active); in assay [3] (at 50.0 µM) it was 99% (active); in assay [4] (setting [7]), 1%; in assay [4] (setting [8]) it was 70% (active); in assay [4] (at 50.0 µM), 96.4% (active). The growth inhibition is 1% in assay [5] (setting [7]); 73% (active) in assay [5] (setting [8]); 97.5% (active) in assay [5] (at 50.0 µM); 21% in assay [6] (setting [7]); 90% (active) in assay [6] (setting [8]); 99% (active) in assay [6] (at 50.0 µM).
As for `Cn1c(=O)cc2c3c(ccc(C(=O)O)c31)C(=O)c1ccccc1-2`, the growth inhibition in assay [1] (setting [7]) is 40%; in assay [1] (setting [8]), 34%; in assay [1] (at 50.0 µM), 80.2% (active); in assay [2] (setting [7]), 10%; in assay [2] (setting [8]), 50%; in assay [2] (at 50.0 µM) it was 36.2%. Besides, the growth inhibition in assay [3] (setting [7]) is 2%; in assay [3] (setting [8]) it was 27%; in assay [3] (at 50.0 µM), 45.1%; in assay [4] (setting [7]), -8%; in assay [4] (setting [8]) it was 22%; in assay [4] (at 50.0 µM) it was 16.5%. Also, the growth inhibition in assay [5] (setting [7]) was 1%; in assay [5] (setting [8]), 62%; in assay [5] (at 50.0 µM) it was 61.8%; in assay [6] (setting [7]), 12%; in assay [6] (setting [8]), 50%; in assay [6] (at 50.0 µM), 51.7%.
As for `Cc1ccc(-[n+]2cc([O-])on2)cc1`, the growth inhibition was -11% in assay [1] (setting [7]); 15% in assay [1] (setting [8]); 27.4% in assay [1] (at 50.0 µM); -10% in assay [2] (setting [7]); -8% in assay [2] (setting [8]); 28.9% in assay [2] (at 50.0 µM). In addition, the growth inhibition in assay [3] (setting [7]) was -6%; in assay [3] (setting [8]), 0%; in assay [3] (at 50.0 µM) it was -5.5%; in assay [4] (setting [7]), -3%; in assay [4] (setting [8]) it was -3%; in assay [4] (at 50.0 µM), 64.2%. Also, the growth inhibition is 10% in assay [5] (setting [7]); 2% in assay [5] (setting [8]); 15.6% in assay [5] (at 50.0 µM); -7% in assay [6] (setting [7]); 22% in assay [6] (setting [8]); 28.4% in assay [6] (at 50.0 µM).
`Cc1nc(N)sc1N=Nc1cc(Cl)c([N+](=O)[O-])cc1Cl`: the growth inhibition in assay [1] (setting [7]) is -4%; in assay [1] (setting [8]), 26%; in assay [1] (at 50.0 µM) it was 38%; in assay [2] (setting [7]), -7%; in assay [2] (setting [8]), 33%; in assay [2] (at 50.0 µM), 39.5%. Further, the growth inhibition in assay [3] (setting [7]) was 4%; in assay [3] (setting [8]) it was 77% (active); in assay [3] (at 50.0 µM), 70.2% (active); in assay [4] (setting [7]), 4%; in assay [4] (setting [8]) it was 2%; in assay [4] (at 50.0 µM) it was 35.1%. For the same compound, the growth inhibition was 4% in assay [5] (setting [7]); 7% in assay [5] (setting [8]); 47.5% in assay [5] (at 50.0 µM); 11% in assay [6] (setting [7]); 78% (active) in assay [6] (setting [8]); 78.1% (active) in assay [6] (at 50.0 µM).
Turning to `CNc1ccc([N+](=O)[O-])cc1`, the growth inhibition in assay [1] (setting [7]) is -4%; in assay [1] (setting [8]) it was 13%; in assay [1] (at 50.0 µM) it was 43%; in assay [2] (setting [7]), 1%; in assay [2] (setting [8]), 9%; in assay [2] (at 50.0 µM), 12.8%. Besides, the growth inhibition is -1% in assay [3] (setting [7]); 11% in assay [3] (setting [8]); -5.2% in assay [3] (at 50.0 µM); 2% in assay [4] (setting [7]); 1% in assay [4] (setting [8]); 22.9% in assay [4] (at 50.0 µM). Moreover, the growth inhibition was -1% in assay [5] (setting [7]); 14% in assay [5] (setting [8]); 31.1% in assay [5] (at 50.0 µM); 0% in assay [6] (setting [7]); 19% in assay [6] (setting [8]); 10.3% in assay [6] (at 50.0 µM).
On to `[Fe+2].c1cc[cH-]c1.c1ccc(-c2ccc[cH-]2)cc1`, for which the growth inhibition in assay [1] (setting [7]) was -4%; in assay [1] (setting [8]) it was 29%; in assay [1] (at 50.0 µM), 7.6%; in assay [2] (setting [7]), -2%; in assay [2] (setting [8]) it was 32%; in assay [2] (at 50.0 µM), 23.3%. The growth inhibition in assay [3] (setting [7]) was -6%; in assay [3] (setting [8]) it was 47%; in assay [3] (at 50.0 µM) it was -9.4%; in assay [4] (setting [7]), 1%; in assay [4] (setting [8]), 16%; in assay [4] (at 50.0 µM), 16.9%. Moreover, the growth inhibition is 0% in assay [5] (setting [7]); 41% in assay [5] (setting [8]); 74.7% (active) in assay [5] (at 50.0 µM); 1% in assay [6] (setting [7]); 24% in assay [6] (setting [8]); 19% in assay [6] (at 50.0 µM).
For `O=[N+]([O-])C(=C1Nc2ccccc2N1)C(Cl)=C(Cl)Cl`, the growth inhibition was 10% in assay [1] (setting [7]); 8% in assay [1] (setting [8]); -4.9% in assay [1] (at 50.0 µM); 10% in assay [2] (setting [7]); 15% in assay [2] (setting [8]); 3.3% in assay [2] (at 50.0 µM). Also, the growth inhibition in assay [3] (setting [7]) was 13%; in assay [3] (setting [8]) it was 22%; in assay [3] (at 50.0 µM), 9.85%; in assay [4] (setting [7]), 10%; in assay [4] (setting [8]), 10%; in assay [4] (at 50.0 µM) it was -13.8%. The growth inhibition is 11% in assay [5] (setting [7]); 12% in assay [5] (setting [8]); -2.55% in assay [5] (at 50.0 µM); 15% in assay [6] (setting [7]); 16% in assay [6] (setting [8]); 11% in assay [6] (at 50.0 µM).
As to `CCCOC1=C(Cl)C(=O)c2cccc([N+](=O)[O-])c2C1=O`, the growth inhibition is 94% (active) in assay [1] (setting [7]); 98% (active) in assay [1] (setting [8]); 99.5% (active) in assay [1] (at 50.0 µM); 97% (active) in assay [2] (setting [7]); 99% (active) in assay [2] (setting [8]); 99.5% (active) in assay [2] (at 50.0 µM). For the same compound, the growth inhibition was 81% (active) in assay [3] (setting [7]); 99% (active) in assay [3] (setting [8]); 99.4% (active) in assay [3] (at 50.0 µM); 20% in assay [4] (setting [7]); 99% (active) in assay [4] (setting [8]); 99% (active) in assay [4] (at 50.0 µM). Besides, the growth inhibition in assay [5] (setting [7]) was 97% (active); in assay [5] (setting [8]) it was 99% (active); in assay [5] (at 50.0 µM), 99.5% (active); in assay [6] (setting [7]), 93% (active); in assay [6] (setting [8]), 98% (active); in assay [6] (at 50.0 µM) it was 99.1% (active).
For the compound `CC(/C=C1\CCC(CN(C)C)C1=O)c1cccc(Br)c1` (stereo not given), the growth inhibition in assay [1] (setting [7]) was -11%; in assay [1] (setting [8]) it was 97% (active); in assay [1] (at 50.0 µM), 93.8% (active); in assay [2] (setting [7]) it was -1%; in assay [2] (setting [8]) it was 99% (active); in assay [2] (at 50.0 µM) it was 94% (active). In addition, the growth inhibition in assay [3] (setting [7]) was 5%; in assay [3] (setting [8]) it was 97% (active); in assay [3] (at 50.0 µM) it was 93.5% (active); in assay [4] (setting [7]), 16%; in assay [4] (setting [8]) it was 98% (active); in assay [4] (at 50.0 µM), 92.2% (active). Moreover, the growth inhibition in assay [5] (setting [7]) was 18%; in assay [5] (setting [8]) it was 99% (active); in assay [5] (at 50.0 µM), 92.7% (active); in assay [6] (setting [7]), 7%; in assay [6] (setting [8]) it was 98% (active); in assay [6] (at 50.0 µM), 91.6% (active).
